Data taken from PubChem BioAssay (NCI).
Compounds without any hit were thinned out: in the full panel of roughly 79,000, 15% have a hit. Values without a mark were called inactive. The source made the active and inactive calls. No stated cut-off is given here; in the data, active means growth inhibition above about 70%; inactive means the rest.

What was measured:
[1] = NCI Yeast Anticancer Drug Screen. Data for the rad50 strain (AID 155);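 further: 0% = growth of vehicle-only cultures of the same strain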; conditions: S. cerevisiae rad50 strain growth inhibition, stronger effect = higher value
Summary of the method: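 Inhibition values express reduced yeast growth in compound-treated cultures relative to vehicle-treated controls.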

[2] = NCI Yeast Anticancer Drug Screen. Data for the mec2-1 strain (AID 157); conditions: S. cerevisiae mec2-1 strain, stronger effect = higher value
Summary of the method: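 Yeast mec2-1 mutant treated with compound. Readout: growth inhibition vs vehicle controls.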

[3] = NCI Yeast Anticancer Drug Screen. Data for the sgs1 mgt1 strain (AID 161);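 further: 0% = growth of cultures given vehicle only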; conditions: S. cerevisiae sgs1 mgt1 strain, stronger effect = higher value
Summary of the method: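 Read-out: growth inhibition vs vehicle controls. Cells: mutant yeast strain deficient in DNA damage repair.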

[4] = NCI Yeast Anticancer Drug Screen. Data for the cln2 rad14 strain (AID 165);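 further: 0% = growth equal to vehicle treated cultures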; conditions: S. cerevisiae cln2 rad14 strain, stronger effect = higher value
Summary of the method: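 cln2 rad14 yeast strain; compound exposure; growth inhibition read vs vehicle controls.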

[5] = NCI Yeast Anticancer Drug Screen. Data for the bub3 strain (AID 167); conditions: S. cerevisiae bub3 mutant strain, stronger effect = higher value
Summary of the method: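 Steps: expose the mutant yeast strain to compound; grow alongside vehicle-treated cultures; measure growth; express inhibition against the vehicle cultures.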

[6] = NCI Yeast Anticancer Drug Screen. Data for the mlh1 rad18 strain (AID 175); conditions: S. cerevisiae mlh1 rad18 strain growth inhibition, stronger effect = higher value
Summary of the method: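 Yeast w/ defined DNA-repair lesions; compound exposure; growth vs vehicle controls → % inhibition.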

[7] = at 5.0 µM (retest, dose inferred, filed as 0.5)
[8] = at 50.0 µM (retest, dose inferred, filed as 5.0)

**Q.** Which growth inhibition [1, 7] does the source give for `Nc1nc(N)c(-c2ccc(Cl)c(Cl)c2)c(COc2cccc(CNS(=O)(=O)c3ccc(S(=O)(=O)F)cc3)c2)n1` here?
**A.** 3%

**Q.** And the growth inhibition [1, 8]?
**A.** 57%

**Q.** What about the growth inhibition ([1]; at 50.0 µM) of the same compound?
**A.** 51.1%

**Q.** And the growth inhibition [2, 7]?
**A.** -3%

**Q.** What about the growth inhibition [2, 8] of the same compound?
**A.** 86% (active)

**Q.** And the growth inhibition ([2]; at 50.0 µM)?
**A.** 49.5%

**Q.** What about the growth inhibition [3, 7] of the same compound?
**A.** -2%

**Q.** What about the growth inhibition [3, 8] of the same compound?
**A.** 65%

**Q.** What about the growth inhibition ([3]; at 50.0 µM) of the same compound?
**A.** 58%

**Q.** And the growth inhibition [4, 7]?
**A.** -4%

**Q.** And the growth inhibition [4, 8]?
**A.** 40%

**Q.** And the growth inhibition ([4]; at 50.0 µM)?
**A.** 54.8%

**Q.** And the growth inhibition [5, 7]?
**A.** -3%

**Q.** And the growth inhibition [5, 8]?
**A.** 68%

**Q.** What about the growth inhibition ([5]; at 50.0 µM) of the same compound?
**A.** 48.8%

**Q.** And the growth inhibition [6, 7]?
**A.** 4%

**Q.** And the growth inhibition [6, 8]?
**A.** 80% (active)

**Q.** And the growth inhibition ([6]; at 50.0 µM)?
**A.** 47%

**Q.** Which results are given for `CC(=O)[O][Hg][c]1c(C)c(C)cc(C)c1C`?
**A.** growth inhibition [1, 7]: 99% (active); growth inhibition [1, 8]: 96% (active); growth inhibition ([1]; at 50.0 µM): 90.1% (active); growth inhibition [2, 7]: 100% (active); growth inhibition [2, 8]: 98% (active); growth inhibition ([2]; at 50.0 µM): 91.2% (active); growth inhibition [3, 7]: 99% (active); growth inhibition [3, 8]: 98% (active); growth inhibition ([3]; at 50.0 µM): 87.7% (active); growth inhibition [4, 7]: 99% (active); growth inhibition [4, 8]: 98% (active); growth inhibition ([4]; at 50.0 µM): 85.7% (active); growth inhibition [5, 7]: 99% (active); growth inhibition [5, 8]: 97% (active); growth inhibition ([5]; at 50.0 µM): 84.2% (active); growth inhibition [6, 7]: 99% (active); growth inhibition [6, 8]: 96% (active); growth inhibition ([6]; at 50.0 µM): 76.2% (active)

**Q.** Which results are given for `O=c1[nH]c2ccccc2n1C1CCN(CCCC(c2ccc(F)cc2)c2ccc(F)cc2)CC1`?
**A.** growth inhibition [1, 7]: -10%; growth inhibition [1, 8]: 34%; growth inhibition ([1]; at 50.0 µM): -14.8%; growth inhibition [2, 7]: 12%; growth inhibition [2, 8]: 11%; growth inhibition ([2]; at 50.0 µM): -11.4%; growth inhibition [3, 7]: 4%; growth inhibition [3, 8]: 83% (active); growth inhibition ([3]; at 50.0 µM): 48.7%; growth inhibition [4, 7]: -7%; growth inhibition [4, 8]: -4%; growth inhibition ([4]; at 50.0 µM): -24%; growth inhibition [5, 7]: -2%; growth inhibition [5, 8]: 10%; growth inhibition ([5]; at 50.0 µM): 72.9% (active); growth inhibition [6, 7]: 14%; growth inhibition [6, 8]: 92% (active); growth inhibition ([6]; at 50.0 µM): 63.8%

**Q.** Which results are given for `O=C(NCC1(O)N=C(c2ccc(F)cc2)c2ccsc2-n2cccc21)c1ccc(Cl)cc1Cl` (configuration not stated)?
**A.** growth inhibition [1, 7]: 6%; growth inhibition [1, 8]: 63%; growth inhibition ([1]; at 50.0 µM): 96.7% (active); growth inhibition [2, 7]: -2%; growth inhibition [2, 8]: 44%; growth inhibition ([2]; at 50.0 µM): 95.5% (active); growth inhibition [3, 7]: -8%; growth inhibition [3, 8]: 63%; growth inhibition ([3]; at 50.0 µM): 97.2% (active); growth inhibition [4, 7]: 2%; growth inhibition [4, 8]: 79% (active); growth inhibition ([4]; at 50.0 µM): 93.8% (active); growth inhibition [5, 7]: 9%; growth inhibition [5, 8]: 66%; growth inhibition ([5]; at 50.0 µM): 94.5% (active); growth inhibition [6, 7]: 6%; growth inhibition [6, 8]: 77% (active); growth inhibition ([6]; at 50.0 µM): 94.9% (active)

**Q.** Which growth inhibition [1, 7] does the source give for `CC(=O)OCC12CCC(C)=CC1OC1C(O)C(OC(C)=O)C2(C)C12CO2` (configuration not stated) here?
**A.** 99% (active)

**Q.** And the growth inhibition [1, 8]?
**A.** 99% (active)

**Q.** What about the growth inhibition ([1]; at 50.0 µM) of the same compound?
**A.** 92.7% (active)

**Q.** And the growth inhibition [2, 7]?
**A.** 98% (active)

**Q.** And the growth inhibition [2, 8]?
**A.** 100% (active)

**Q.** What about the growth inhibition ([2]; at 50.0 µM) of the same compound?
**A.** 94.5% (active)

**Q.** And the growth inhibition [3, 7]?
**A.** 98% (active)

**Q.** And the growth inhibition [3, 8]?
**A.** 99% (active)

**Q.** And the growth inhibition ([3]; at 50.0 µM)?
**A.** 93.7% (active)

**Q.** And the growth inhibition [4, 7]?
**A.** 99% (active)

**Q.** What about the growth inhibition [4, 8] of the same compound?
**A.** 99% (active)

**Q.** And the growth inhibition ([4]; at 50.0 µM)?
**A.** 92.8% (active)

**Q.** And the growth inhibition [5, 7]?
**A.** 97% (active)

**Q.** And the growth inhibition [5, 8]?
**A.** 99% (active)

**Q.** What about the growth inhibition ([5]; at 50.0 µM) of the same compound?
**A.** 92.8% (active)

**Q.** And the growth inhibition [6, 7]?
**A.** 99% (active)

**Q.** And the growth inhibition [6, 8]?
**A.** 99% (active)

**Q.** And the growth inhibition ([6]; at 50.0 µM)?
**A.** 92.5% (active)

**Q.** Which results are given for `O=C([O-])C(F)(F)C(F)(F)F.[C-]#[O+].[C-]#[O+].[C-]#[O+].[C-]#[O+].[C-]#[O+].[Re]`?
**A.** growth inhibition [1, 7]: 15%; growth inhibition [1, 8]: 15%; growth inhibition ([1]; at 50.0 µM): 83.7% (active); growth inhibition [2, 7]: 13%; growth inhibition [2, 8]: 13%; growth inhibition ([2]; at 50.0 µM): 92% (active); growth inhibition [3, 7]: 12%; growth inhibition [3, 8]: 12%; growth inhibition ([3]; at 50.0 µM): 90.7% (active); growth inhibition [4, 7]: 12%; growth inhibition [4, 8]: 12%; growth inhibition ([4]; at 50.0 µM): 68.5%; growth inhibition [5, 7]: -4%; growth inhibition [5, 8]: -4%; growth inhibition ([5]; at 50.0 µM): 91.5% (active); growth inhibition [6, 7]: 10%; growth inhibition [6, 8]: 10%; growth inhibition ([6]; at 50.0 µM): 44%

**Q.** What does the source list for `Cc1cc(C(C)(C)c2ccc(O)c(C)c2)ccc1O`?
**A.** growth inhibition [1, 7]: -2%; growth inhibition [1, 8]: 98% (active); growth inhibition ([1]; at 50.0 µM): 99.3% (active); growth inhibition [2, 7]: -4%; growth inhibition [2, 8]: 99% (active); growth inhibition ([2]; at 50.0 µM): 99.4% (active); growth inhibition [3, 7]: -6%; growth inhibition [3, 8]: 98% (active); growth inhibition ([3]; at 50.0 µM): 99.5% (active); growth inhibition [4, 7]: 1%; growth inhibition [4, 8]: 98% (active); growth inhibition ([4]; at 50.0 µM): 97.6% (active); growth inhibition [5, 7]: -1%; growth inhibition [5, 8]: 99% (active); growth inhibition ([5]; at 50.0 µM): 99.2% (active); growth inhibition [6, 7]: 0%; growth inhibition [6, 8]: 99% (active); growth inhibition ([6]; at 50.0 µM): 99.3% (active)

**Q.** For `O=NN(CC(=O)O)c1ncccn1`, which growth inhibition [1, 7] is on record?
**A.** -1%

**Q.** And the growth inhibition [1, 8]?
**A.** 0%

**Q.** And the growth inhibition ([1]; at 50.0 µM)?
**A.** -6.25%

**Q.** And the growth inhibition [2, 7]?
**A.** -3%

**Q.** What about the growth inhibition [2, 8] of the same compound?
**A.** 0%

**Q.** What about the growth inhibition ([2]; at 50.0 µM) of the same compound?
**A.** 1.45%

**Q.** What about the growth inhibition [3, 7] of the same compound?
**A.** -2%

**Q.** And the growth inhibition [3, 8]?
**A.** -3%

**Q.** And the growth inhibition ([3]; at 50.0 µM)?
**A.** -8.05%

**Q.** What about the growth inhibition [4, 7] of the same compound?
**A.** -6%

**Q.** What about the growth inhibition [4, 8] of the same compound?
**A.** 1%

**Q.** What about the growth inhibition ([4]; at 50.0 µM) of the same compound?
**A.** 36.7%

**Q.** What about the growth inhibition [5, 7] of the same compound?
**A.** -2%

**Q.** And the growth inhibition [5, 8]?
**A.** 0%

**Q.** And the growth inhibition ([5]; at 50.0 µM)?
**A.** -13.4%

**Q.** What about the growth inhibition [6, 7] of the same compound?
**A.** -1%

**Q.** And the growth inhibition [6, 8]?
**A.** -2%

**Q.** And the growth inhibition ([6]; at 50.0 µM)?
**A.** 29.4%

**Q.** What does the source list for `Cc1cc(OC(=O)N(CCCl)CCCl)c(C(C)C)cc1N=O`?
**A.** growth inhibition [1, 7]: 19%; growth inhibition [1, 8]: 91% (active); growth inhibition ([1]; at 50.0 µM): 97.3% (active); growth inhibition [2, 7]: 20%; growth inhibition [2, 8]: 97% (active); growth inhibition ([2]; at 50.0 µM): 97.5% (active); growth inhibition [3, 7]: 17%; growth inhibition [3, 8]: 96% (active); growth inhibition ([3]; at 50.0 µM): 78.5% (active); growth inhibition [4, 7]: 10%; growth inhibition [4, 8]: 92% (active); growth inhibition ([4]; at 50.0 µM): 97.2% (active); growth inhibition [5, 7]: 1%; growth inhibition [5, 8]: 94% (active); growth inhibition ([5]; at 50.0 µM): 18.8%; growth inhibition [6, 7]: 33%; growth inhibition [6, 8]: 97% (active); growth inhibition ([6]; at 50.0 µM): 97.7% (active)
